Laboratory results reported in PubChem BioAssay (NCI).
Several values for one entry are separate records, joined by “and”; a condition that tells them apart may be missing. Identical values can stand only once. This is part of a sample that, as a whole, favours compounds with a hit. Of some 79,000 tested, about 15% had one in any assay. Values without a mark were called inactive. Activity calls are given as the source filed them. No stated cut-off is given here; in the data, active means growth inhibition above about 70%; inactive means the rest.

experiment: NCI Yeast Anticancer Drug Screen. Data for the mec2-1 strain (AID 157); conditions: S. cerevisiae mec2-1 strain, at 50.0 µM, hits give high values
How it was run: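 Readout is yeast growth inhibition, normalised to vehicle-treated controls, in the mec2-1 strain exposed to compound.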

For `O=C(c1ccccc1)C1C(C(=O)c2ccccc2)N1Cc1ccccc1` (stereo not given), the growth inhibition was 9.9% and 4.5%.
In the case of `O=[P+](O)c1ccccc1`, the growth inhibition is reported as -24.9% and -26.3%.
With `O=C(O)c1cc(Cc2ccc(O)c(C(=O)O)c2)ccc1O` the growth inhibition was 3.15% and -18.5%.
For `CO[C@H]1Nc2c(ccc(C)c2O)C(=O)N2C=C(/C=C/C(N)=O)C[C@@H]12`, the growth inhibition was 91.5% (active).
In the case of `CC(=O)c1ccccc1O`, the growth inhibition is reported as 11.4% and -10.9%.
For `O=C(O)C(F)(F)C(F)(Cl)C(F)(F)C(F)(Cl)C(F)(F)C(F)(Cl)C(F)(F)Cl` (stereo not given) (tested in a mixture with another compound), the growth inhibition was 28.8% and 18.4%.

Going from `c1ccc2c(c1)ccc1[s+]cccc12` to `COc1ccc(/C=C\[N+](=O)[O-])cc1OCc1ccccc1`, the growth inhibition falls from 23.2% to 8.35%.

First: CC(C)N(C(=O)SCC(Cl)=C(Cl)Cl)C(C)C
Second: CC(C)C(NC(=O)CCl)C(=O)O (stereo not given)
The growth inhibition of the first is lower: -15.8% for the first, -0.2% for the second.

Going from `CC(C)(Cl)[N+](=O)[O-]` to `CC1([N+](=O)[O-])COP(=O)(NCC2CCCO2)OC1` (stereo not given), the growth inhibition falls from -13.3% to -23.9%.

First: CC(C)NC(C)C(C)c1ccccc1 (stereo not given)
Second: CC(=O)C1(c2ccccc2)CCNCC1
The growth inhibition of the first is higher: -3.15% for the first, -13.1% for the second.

Going from `[Pd].[Pd].[S-]CC[S-].[S-]CC[S-].c1ccc([PH+](c2ccccc2)c2ccccc2)cc1.c1ccc([PH+](c2ccccc2)c2ccccc2)cc1` to `Clc1ccc([As](c2ccc(Cl)cc2)c2ccc(Cl)cc2)cc1`, the growth inhibition rises from 5.5% to 48.1%.

Going from `N.N.O=P([O-])([O-])CN(CP(=O)([O-])[O-])CP(=O)([O-])[O-].[Pt+2]` to `N.N.N.N.[Co+3].[O-][Cl+3]([O-])([O-])[O-].[OH3+].[OH3+]`, the growth inhibition rises from -9.8% to -1.15%.

First: CC1(CCl)COP(=O)(NN)OC1 (stereo not given)
Second: C=C1C(=O)OC2CC3(C)OC3CC/C(C)=C/C(OC(C)=O)C12 (stereo not given)
The growth inhibition of the first is lower: -3.15% for the first, 37.4% for the second.

Going from `O=P1(N(CCCl)CCCl)Oc2c(Cl)cc(Cl)c(Cl)c2Cc2c(Cl)c(Cl)cc(Cl)c2O1` to `O=c1oc2cc(O)ccc2c(O)c1C(c1ccccn1)c1c(O)c2ccc(O)cc2oc1=O`, the growth inhibition rises from -31.7% to 9.15%.

First: CN(C)P(=O)(N(C)C)N(C)CO
Second: O=NN(CCF)C(=O)NCCO
The growth inhibition of the first is higher: 6.05% for the first, -7.3% for the second.

Compared with `Cc1cccc(NC(=O)C(=O)C2C(=O)NC(=O)NC2=O)c1C`, `CC(=O)CC1(OC(=O)C2C(C=C(C)C)C2(C)C)C(=O)Nc2ccccc21` (stereo not given) is higher in growth inhibition: 13.8% for the first, 16.4% for the second.

Going from `CCn1/c(=N\N=O)sc2ccccc21` to `COC(=O)c1ccccc1NP(=O)(O)Oc1ccccc1` (tested in a mixture with another compound), the growth inhibition falls from 6.05% to -4.05%.

Compared with `COC(=O)c1cccc(S(=O)(=O)F)c1`, `O=C(Oc1ccc(S(=O)(=O)F)cc1Cl)c1ccc([N+](=O)[O-])cc1` is higher in growth inhibition: -5.05% for the first, 68% for the second.

Going from `CCCCCCC(=O)O[C@H]1CC[C@H]2[C@@H]3CCC4C/C(=N/NC(=O)c5cccc6c(=O)c7ccccc7[nH]c56)C=C(C)[C@]4(C)[C@H]3CC[C@]12C` (stereo not given in full) to `CC(C)(C)C(=O)CC(=O)C(C)(C)C.[Cl][Sb]1([Cl])[c]2ccccc2Cc2cccc[c]21`, the growth inhibition rises from -0.85% to 23.9%.

Going from `NCC1OC(OC2C(CO)OC(OC3C(O)C(N)CC(N)C3OC3OC(CN)C(O)C(O)C3N)C2O)C(N)C(O)C1O` (stereo not given) to `CN1C2CCCC1CC(=O)C2`, the growth inhibition falls from 2.3% to -3.55%.

Compared with `Cc1ccc(O)c(CN2CCN(Cc3cc(C)ccc3O)CC2)c1`, `COc1ccc(CC2C3=C(CCCC3)CCN2C)cc1` (stereo not given) is higher in growth inhibition: 15.8% for the first, 21.9% for the second.

First: CC(=O)C(C(C)=O)C(C)=O.CC(=O)C(C(C)=O)C(C)=O.CC(=O)C(C(C)=O)C(C)=O.[Cr]
Second: O=C(NCCNC(=O)Nc1ccccc1S(=O)(=O)F)Nc1ccccc1S(=O)(=O)F
The growth inhibition of the first is higher: 2.8% for the first, -35.2% for the second.

Going from `[Cl][Pd]([Cl])([Cl])[Cl].[NH-]CC[NH-].[NH-]CC[NH-].[Pd+2]` to `Oc1cc(Br)c(O)c(Br)c1`, the growth inhibition rises from 16.9% to 42.8%.

experiment: NCI Yeast Anticancer Drug Screen. Data for the sgs1 mgt1 strain (AID 161);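 further: 0% = growth of cultures given vehicle only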; conditions: S. cerevisiae sgs1 mgt1 strain, at 50.0 µM, hits give high values
How it was run: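 Compounds are added to genetically altered yeast, and growth is compared with cultures given vehicle alone to give percent inhibition.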

For `O=C(c1ccccc1)C1C(C(=O)c2ccccc2)N1Cc1ccccc1` (stereo not given), the growth inhibition was 3.8% and -9.95%.
With `O=[P+](O)c1ccccc1` the growth inhibition was -18.4% and 4.85%.
In the case of `O=C(O)c1cc(Cc2ccc(O)c(C(=O)O)c2)ccc1O`, the growth inhibition is reported as -18.3% and 8.2%.
For `CO[C@H]1Nc2c(ccc(C)c2O)C(=O)N2C=C(/C=C/C(N)=O)C[C@@H]12`, the growth inhibition was 90% (active).
With `Clc1ccc([As](c2ccc(Cl)cc2)c2ccc(Cl)cc2)cc1` the growth inhibition was 74.3% (active).
For `O=C(Oc1ccc(S(=O)(=O)F)cc1Cl)c1ccc([N+](=O)[O-])cc1`, the growth inhibition was 94.7% (active).
In the case of `CC(=O)c1ccccc1O`, the growth inhibition is reported as -53.4% and -0.4%.
In the case of `O=C(O)C(F)(F)C(F)(Cl)C(F)(F)C(F)(Cl)C(F)(F)C(F)(Cl)C(F)(F)Cl` (stereo not given) (tested in a mixture with another compound), the growth inhibition is reported as 37.4% and 41.1%.

Compared with `c1ccc2c(c1)ccc1[s+]cccc12`, `COc1ccc(/C=C\[N+](=O)[O-])cc1OCc1ccccc1` is lower in growth inhibition: 35.7% for the first, 22.6% for the second.

Compared with `CC(C)N(C(=O)SCC(Cl)=C(Cl)Cl)C(C)C`, `CC(C)C(NC(=O)CCl)C(=O)O` (stereo not given) is higher in growth inhibition: -0.35% for the first, 5.75% for the second.

First: CC(C)(Cl)[N+](=O)[O-]
Second: CC1([N+](=O)[O-])COP(=O)(NCC2CCCO2)OC1 (stereo not given)
The growth inhibition of the first is higher: 6.65% for the first, -2.9% for the second.

Compared with `CC(C)NC(C)C(C)c1ccccc1` (stereo not given), `CC(=O)C1(c2ccccc2)CCNCC1` is higher in growth inhibition: 0.1% for the first, 10.6% for the second.

First: [Pd].[Pd].[S-]CC[S-].[S-]CC[S-].c1ccc([PH+](c2ccccc2)c2ccccc2)cc1.c1ccc([PH+](c2ccccc2)c2ccccc2)cc1
Second: COC(=O)c1ccccc1NP(=O)(O)Oc1ccccc1 (tested in a mixture with another compound)
The growth inhibition of the first is lower: 8.9% for the first, 11.5% for the second.

Going from `N.N.O=P([O-])([O-])CN(CP(=O)([O-])[O-])CP(=O)([O-])[O-].[Pt+2]` to `N.N.N.N.[Co+3].[O-][Cl+3]([O-])([O-])[O-].[OH3+].[OH3+]`, the growth inhibition falls from -11.1% to -22.3%.

First: CC1(CCl)COP(=O)(NN)OC1 (stereo not given)
Second: C=C1C(=O)OC2CC3(C)OC3CC/C(C)=C/C(OC(C)=O)C12 (stereo not given)
The growth inhibition of the first is lower: -3.85% for the first, 29.6% for the second.

First: O=P1(N(CCCl)CCCl)Oc2c(Cl)cc(Cl)c(Cl)c2Cc2c(Cl)c(Cl)cc(Cl)c2O1
Second: O=c1oc2cc(O)ccc2c(O)c1C(c1ccccn1)c1c(O)c2ccc(O)cc2oc1=O
The growth inhibition of the first is higher: 2.85% for the first, -13.7% for the second.

Compared with `CN(C)P(=O)(N(C)C)N(C)CO`, `O=NN(CCF)C(=O)NCCO` is lower in growth inhibition: 25.4% for the first, 7.75% for the second.

First: Cc1cccc(NC(=O)C(=O)C2C(=O)NC(=O)NC2=O)c1C
Second: CC(=O)CC1(OC(=O)C2C(C=C(C)C)C2(C)C)C(=O)Nc2ccccc21 (stereo not given)
The growth inhibition of the first is lower: -14% for the first, 18.6% for the second.

First: CCn1/c(=N\N=O)sc2ccccc21
Second: COC(=O)c1cccc(S(=O)(=O)F)c1
The growth inhibition of the first is higher: -4.2% for the first, -15.7% for the second.

Compared with `CCCCCCC(=O)O[C@H]1CC[C@H]2[C@@H]3CCC4C/C(=N/NC(=O)c5cccc6c(=O)c7ccccc7[nH]c56)C=C(C)[C@]4(C)[C@H]3CC[C@]12C` (stereo not given in full), `CC(C)(C)C(=O)CC(=O)C(C)(C)C.[Cl][Sb]1([Cl])[c]2ccccc2Cc2cccc[c]21` is higher in growth inhibition: 16.6% for the first, 20.1% for the second.

Going from `NCC1OC(OC2C(CO)OC(OC3C(O)C(N)CC(N)C3OC3OC(CN)C(O)C(O)C3N)C2O)C(N)C(O)C1O` (stereo not given) to `CN1C2CCCC1CC(=O)C2`, the growth inhibition falls from 10.3% to -19.4%.

First: Cc1ccc(O)c(CN2CCN(Cc3cc(C)ccc3O)CC2)c1
Second: COc1ccc(CC2C3=C(CCCC3)CCN2C)cc1 (stereo not given)
The growth inhibition of the first is lower: 13.2% for the first, 28.6% for the second.

Compared with `CC(=O)C(C(C)=O)C(C)=O.CC(=O)C(C(C)=O)C(C)=O.CC(=O)C(C(C)=O)C(C)=O.[Cr]`, `O=C(NCCNC(=O)Nc1ccccc1S(=O)(=O)F)Nc1ccccc1S(=O)(=O)F` is lower in growth inhibition: 11.2% for the first, -16.1% for the second.

Compared with `[Cl][Pd]([Cl])([Cl])[Cl].[NH-]CC[NH-].[NH-]CC[NH-].[Pd+2]`, `Oc1cc(Br)c(O)c(Br)c1` is lower in growth inhibition: 32% for the first, 29.9% for the second.
